Sampled rows, rich in hits. Any-hit rate of the full collection: about 2.8%.
Pol eta inh – qHTS for Inhibitors of Polymerase Eta | DNA polymerase eta (Homo sapiens), Q9Y253 | recombinant Pol eta, fluorescent DNA replication assay | Potency, µM (top dose mostly 114 µM), without a hit: at the top dose activity change, negative = inhibition, most hits filed as inhibitors | 390,000 tested, 1.2% active | AID 588591, 2011; note: potency is the fitted concentration of half-maximal effect; % is set by controls: 0 for no effect and ±100 for the full control effect
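Pol eta at 10 nM preincubated with compounds 15 min at room temperature; reaction started with fluorescent substrate (50 nM final) and read kinetically at 0 and 10 min.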
POLI inh – qHTS for Inhibitors of Polymerase Iota. DNA polymerase iota (Homo sapiens), Q9UNA4. Pol iota fluorescent replication assay, 10 min. Potency, µM (series often up to 115 µM), for inactives: at the highest dose activity, negative = inhibition, actives largely listed as inhibitors. 390,000 tested, 1% active. AID 588590, 2011; note: potency is the fitted concentration of half-maximal effect
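Pol iota at 10 nM preincubated 15 min with compounds at room temperature; reaction started with fluorescent substrate, 50 nM final. Fluorescence read kinetically at 0 and 10 min; buffer-only wells as negative control.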
Pol kappa inh – qHTS for Inhibitors of Polymerase Kappa; DNA polymerase kappa (Homo sapiens), Q9UBT6; 400,000 tested, 0.53% active; purified Pol kappa, fluorescent DNA synthesis assay, 10 min; Potency, µM (highest dose often 107 µM), without a hit: at the highest dose activity, negative = inhibition, actives largely listed as inhibitors; note: potency is the fitted concentration of half-maximal effect; % is set by controls: 0 for no effect and ±100 for the full control effect
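Kinetic fluorescence screen: compound preincubated 15 min RT with 10 nM enzyme; 50 nM substrate (final) initiates; reads at 0/10 min.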
PI5P4Ka inh – qHTS for Inhibitors of phosphatidylinositol 5-phosphate 4-kinase (PI5P4K); max response, %; Phosphatidylinositol 5-phosphate 4-kinase type-2 alpha (Homo sapiens), P48426; 330,000 tested, 1.2% active; AID 652105, 2013; PI5P4Kalpha enzyme, ADP-Glo luminescence, 60 min; hits give low values; active = max response of -50% or lower; inconclusive = between -30% and -50%; inactive = -30% or higher; note: value at the top dose of about 77 µM; % is set by controls: 0 for no effect and ±100 for the full control effect
Target sequence (P48426 whole entry, looked up): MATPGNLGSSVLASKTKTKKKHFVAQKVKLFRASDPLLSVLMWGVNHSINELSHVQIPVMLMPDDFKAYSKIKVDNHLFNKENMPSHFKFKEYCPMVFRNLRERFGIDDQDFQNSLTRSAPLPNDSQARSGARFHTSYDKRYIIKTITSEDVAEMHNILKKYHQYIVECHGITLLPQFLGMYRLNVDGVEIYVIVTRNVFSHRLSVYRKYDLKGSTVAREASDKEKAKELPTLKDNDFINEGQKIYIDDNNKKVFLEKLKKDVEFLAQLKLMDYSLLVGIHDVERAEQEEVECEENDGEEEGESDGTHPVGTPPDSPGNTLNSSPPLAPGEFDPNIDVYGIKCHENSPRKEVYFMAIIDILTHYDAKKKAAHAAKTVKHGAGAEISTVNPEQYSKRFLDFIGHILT
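Controls without substrate or without enzyme flank wells where PI5P4Kalpha converts substrate using 5 microM ATP (final). Incubation lasts 60 minutes at room temperature; ADP formed is read by ADP-Glo luminescence.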
WRN inhibitor – qHTS for Inhibitors of WRN Helicase; Bifunctional 3'-5' exonuclease/ATP-dependent helicase WRN (Homo sapiens), Q14191; WRN helicase unwinding, fluorescent forked duplex, kinetic; Potency, µM (top dose mostly 114 µM), for the others: top-dose activity change, negative = inhibition, actives largely listed as inhibitors; 360,000 tested, 0.46% active; AID 651768, 2012; note: potency is the fitted concentration of half-maximal effect; % is set by controls: 0 for no effect and ±100 for the full control effect; nearly all actives have a fitted effect of over 55% in size
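Kinetic fluorescence helicase assay: unwinding of a quenched forked DNA duplex (100 nM final) with 2 mM ATP final raises red fluorescence (525/598 nm). Compounds sat 15 min at room temperature with 20 nM WRN beforehand.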
Pol beta inh – qHTS Assay for Inhibitors of DNA Polymerase Beta. AID 485314, 2010. Potency, µM (highest dose often 114 µM), for the others: at the top dose activity change, negative = inhibition, most hits filed as inhibitors. P06746. Pol beta primer extension/strand displacement, fluorescence kinetic. 340,000 tested, 1.3% active; note: potency is the fitted concentration of half-maximal effect; % is set by controls: 0 for no effect and ±100 for the full control effect
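Pol beta (10 nM) was preincubated with compound for 15 min at room temperature. The reaction was then started with 50 nM substrate and read immediately and after a further 10 min at room temperature.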
Starred values were filed as active, the others as inactive; ? = inconclusive; nt = no result shown; ! = a repeat was not active; [ ] = another dose, or the depositor's remark. Unless noted, calls come from the whole dose curve; as a rule, active = well fitted curve in the direction sought with a large enough effect; inconclusive = small, poorly fitted or top-dose-only effect, or another doubt; inactive = no such curve, though single readings can be large; an effect the other way counts as inactive or inconclusive.

SMILES	Pol eta inh	POLI inh	Pol kappa inh	PI5P4Ka inh	WRN inhibitor	Pol beta inh
O=C(CSc1nccn1Cc1ccccc1)NCc1ccccc1Cl	-8%	-8%	2%[60.1 µM]	nt	nt	0%
CCOc1ccccc1CNC(=O)c1cc2c(=O)n(Cc3ccccc3)ccc2nc1C	-5%	?	-10%	nt	nt	25µM*
O=C(Nc1ccccc1C(=O)O)c1ccccc1	-18%	?	-13%	nt	-9%	32µM*
Cc1ccc(NC(=O)Cn2c(CCC(=O)O)ccc2-c2cccs2)cc1	79µM*	-24%	4%	nt	-19%[57.1 µM]	?
CC1(C)C(=O)Nc2ccccc2N1C(=O)COC(=O)c1cc(Cl)cc(Cl)c1	-16%	?	-6%	-24	-20%	nt
C/C(=N\NC(=O)c1ccccc1O)c1cccc(NC(=O)c2ccccc2)c1	-1%	-3%	6%	-11	-12%	3%
O=C(/C=C/c1cccs1)Nc1ccncc1	15%	133%	-3%	-2	-2%	12%
Cc1cc2nccc(C)c2cc1C	nt	15%	-2%	nt	nt	nt
Cc1cccn2c(=O)c3cc(C(=O)NCCc4ccccc4)c(=N)n(Cc4ccco4)c3nc12	-11%	7.9µM*	-35%	0	-20%[11.6 µM]	-17%
N=c1c(S(=O)(=O)c2ccc(Cl)cc2)cc2c(=O)n3ccccc3nc2n1Cc1ccco1	?	?	9%	-13	10%	8.9µM*
CCOC(=O)c1c(C)[nH]c(C)c1S(=O)(=O)N(C)CC(=O)Nc1ccccc1F	-9%	50µM*	45µM*	-2	8%[11.6 µM]	-1%
CCS(=O)(=O)Nc1ccc(C2=NN(C(=O)c3ccco3)C(c3cccc(F)c3)C2)cc1 (stereo unspecified)	-18%	-11%	-2%	-29	2%	0%
O=C(COC(=O)c1ccc(Br)o1)NCc1ccco1	10µM*	50µM*	?	?	?	nt
C=CCN=c1scc(C)n1/N=C/c1ccc(O)c(O)c1	-6%	?	?	-3	2%	2.5µM*
N/C(=N\OC(=O)c1ccc(=O)n(Cc2ccccc2)c1)c1ccccn1	-2%	144%	-4%	10	7%	55%
S=c1[nH]nc(-c2ccccn2)n1/N=C/c1ccc(-c2ccccc2Br)o1	-6%	79µM*	5%	-25	-10%	50µM*
O=C(CS(=O)(=O)c1cccc2nsnc12)Nc1ccc(F)cc1	-11%	9%	-5%[60.1 µM]	nt	nt	-7%
CCN(Cc1ccccc1)C(=O)CN(c1ccc(OC)cc1)S(=O)(=O)c1c(C)nn(C)c1C	-16%	29%	1%	nt	nt	3%
O=C(CSc1nnc(SCC(=O)c2ccco2)s1)c1ccco1	16µM*	?	?	-62*	?	32µM*
CCOCCCNC(=O)C1CCC(CNS(=O)(=O)c2ccc(NC(C)=O)cc2)CC1 (stereo unspecified)	9%	1%	-13%[60.1 µM]	nt	nt	2%
O=C1Nc2ccc(I)cc2C1=Cc1cc(Br)c(O)c(Br)c1	nt	45µM*	?	nt	nt	nt
O=C(O)c1cccc(N/N=C/c2ccc(F)c(F)c2)c1	-3%	110%	-3%	-12	-2%	-24%
O=C1NC(=S)SC1=Cc1ccc(F)cc1	-2%	-4%	-9%	-71*	-17%	nt

Compound activity (PubChem)
